# A selection: hits, their analogues and other compounds. The true share with any hit is near 3.9%.
# Vc quorum ag: inducers of Vibrio cholerae quorum light production without autoinducers | V. cholerae BH1578 lux reporter, luminescence, 6 h | activation, % at 18.7 µM | 350,000 compounds, 0.16% hits; in the data active means activation mostly above about 9.7%, no sharp cut-off; inconclusive means no clear call, values can overlap the other calls; inactive means mostly below about 3.7%
# Bead autofluor: flagged as autofluorescent in microsphere protease counterscreen; AID 624483; compound autofluorescence counterscreen, microsphere flow cytometry; hits give high values; fluorescence intensity (no concentration beside the values); 360,000 compounds, 3.1% hits; in the data active means fluorescence intensity above about 16000; inconclusive means no clear call, values can overlap the other calls
# BoNT A protease: BoNT A light chain protease inhibition; multiplex microsphere protease substrate cleavage, flow cytometry; inhibition, % at 10 µM; 360,000 compounds, 0.17% hits; AID 588499; further: plate controls were buffer without enzyme for full effect and enzyme alone for no effect
# MazEF act: MazEF (E. coli) toxin RNase activation. P0AE70. FAM/BHQ RNA-DNA oligo cleavage fluorescence, 5 h. activation, % at 20 µM. 350,000 compounds, 0.32% hits. AID 504720; in the data active means activation above about 50%
# Target sequence (P0AE70 whole entry, looked up): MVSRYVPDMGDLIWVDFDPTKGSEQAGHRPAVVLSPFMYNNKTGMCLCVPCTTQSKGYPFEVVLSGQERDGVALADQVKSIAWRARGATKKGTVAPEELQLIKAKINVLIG
# Anthrax LF prot: anthrax lethal factor protease inhibition; multiplex microsphere protease cleavage assay, LF; inhibition, % at 10 µM; 360,000 compounds, 0.12% hits; further: plate controls were buffer without enzyme for full effect and enzyme alone for no effect
# BoNT-F LC inh: BoNT F light chain protease inhibition; Multiplex microsphere protease cleavage assay, flow cytometry; inhibition, % at 10 µM; 360,000 compounds, 0.22% hits; in the data active means inhibition above about 35%, passing the limit was not always enough; inconclusive means no clear call, values can overlap the other calls; further: plate controls were buffer without enzyme for full effect and enzyme alone for no effect
# An asterisk follows results filed as active; i = inactive; ? = inconclusive; . = not tested or not shown. Unless noted, no stated cut-off is given here; in the data, active means inhibition above about 30%; inconclusive means no clear call, values can overlap the other calls; inactive means below that.
SMILES,Vc quorum ag,Bead autofluor,BoNT A protease,MazEF act,Anthrax LF prot,BoNT-F LC inh
CS(=O)(=O)Cc1ccc(C(=O)NC2CCSc3ccccc32)cc1 (centres undefined),0.2,3411,-2.3,9.0,5.0,14.8
COc1cccc(CN(C)C(=O)c2cccc(S(=O)(=O)Nc3cccc(C)c3)c2)c1OC,-3.8,?,0.5,-5.8,-2.9,11.9
CCOc1ccc(NC(=O)CN(C)C(=O)c2cc([N+](=O)[O-])ccc2N2CCOCC2)cc1OCC,-0.3,.,.,-1.5,.,.
CCn1c(=O)n(CC)c2cc(S(=O)(=O)Nc3ccccc3C)c(C)cc21,i,23798*,?,-4.7,-5.9,-0.2
O=C(CCc1ccc(S(=O)(=O)NCCc2ccccc2)cc1)N1CCN(Cc2ccc3c(c2)OCO3)CC1,-0.1,21187*,1.0,.,-5.1,-0.4
CC1CC(C)(C)NC(=S)N1CC(=O)NCc1ccccc1Cl (centres undefined),-0.3,2240,-0.1,7.5,-0.5,-6.6
COc1ccc(-c2noc(C3CCCN(C(=O)c4c(F)cccc4F)C3)n2)cc1OC (centres undefined),-0.9,3255,4.9,7.4,-2.9,-11.8
CCCNC(=O)C1(C)CCN(C(=O)c2cccc(C(F)(F)F)c2)C1 (centres undefined),0.5,3656,-0.2,.,-11.2,5.5
CCOc1cc(/C=C2\C(=N)N3N=C(CC)SC3=NC2=O)ccc1OCCOc1ccc(NC(C)=O)cc1,i,3890,-2.4,9.4,0.4,?
COc1ccc(S(=O)(=O)N(C)C[C@@H]2Oc3cc(Br)ccc3S(=O)(=O)N([C@H](C)CO)C[C@@H]2C)cc1,2.1,3799,0.1,1.3,8.5,-1.0
Cc1cc(NC(=O)C(C)Sc2nc(-c3ccccc3)cc(=O)[nH]2)no1 (centres undefined),-0.5,3704,-1.9,-15.0,-14.2,-7.9
O=C(CCSCc1ccccc1Cl)N1CCN(c2cccc(Cl)c2)CC1,i,22753*,-0.3,-2.4,-7.4,0.4
COc1ccc(S(=O)(=O)N(CCc2ccccc2)CC(=O)NC(C)C)cc1,-0.2,22967*,-0.2,-5.7,-0.8,-1.3
CC(C)CN(C(=O)c1cc(=O)[nH]c2ccccc12)c1c(N)n(Cc2ccccc2)c(=O)[nH]c1=O,-1.2,14212,-33.5,1.6,-7.0,-72.7
O=C(Nc1nc(-c2ccc3c(c2)OCCO3)cs1)C1CCCC1,-0.4,4616,1.1,4.1,-7.6,-9.9
Clc1ccc(N2COC3c4cccc5cccc(c45)C32)cc1 (centres undefined),2.9,22405*,0.1,-10.4,-1.3,-1.6
Cc1cc(Cl)ccc1OCC(=O)NNC(=O)C1CCCO1 (centres undefined),-0.3,3652,-0.9,2.5,2.5,10.1
COc1ccc(CNS(=O)(=O)c2ccc(OC)cc2)cc1,-0.8,2583,-1.2,4.4,-2.6,-18.1
COCCNC(=O)Nc1ccc2c(c1)N(C)C(=O)c1ccccc1S2,-0.3,3069,-0.7,5.1,-2.5,-1.4
Cn1c(N/N=C/c2cc3ccccc3nc2Cl)nc2ccccc21,-0.4,2608,1.7,206.8*,-0.1,-6.7
CC(C)(C)NC(=O)COC(=O)CCC(=O)c1cccs1,i,4994,-1.3,-10.3,0.3,-2.4
O=C(NCc1cccc(C(F)(F)F)c1)c1ccc2sc([C@H]3C[C@H](O)[C@@H](CO)O3)nc2c1,-0.6,3920,0.0,.,0.7,0.9
CC(=O)N1CCN(Cc2ccc(Br)s2)CC1,-0.6,22754*,0.7,0.9,-2.2,2.7
N#Cc1nc(COc2ccc(F)cc2)oc1N1CCC(Cc2ccccc2)CC1,i,16803*,-0.8,-9.7,-5.0,-2.8
NS(=O)(=O)c1ccc(CNC(=O)CSc2nc3ccc(Cl)cc3[nH]2)cc1,i,3802,1.0,1.6,-1.9,6.0
SMILES,Vc quorum ag,Bead autofluor,BoNT A protease,MazEF act,Anthrax LF prot,BoNT-F LC inh
O=C(c1ccc(Cn2cc(Br)cn2)cc1)N1CCN(c2ccccc2)CC1,-3.0,23168*,1.4,0.0,5.3,-1.0
O=C(CCc1ccc(S(=O)(=O)N2CCOCC2)cc1)NCCc1ccccn1,i,21908*,?,3.3,-1.8,-2.1
Cn1c(=O)c2c(nc(NCc3ccco3)n2Cc2ccc(Cl)cc2Cl)n(C)c1=O,i,24075*,-3.6,17.0,-3.9,-7.3
CP(=O)(Nc1ccc(Cl)cc1)c1nc2c(s1)CCCC2 (centres undefined),i,4233,-0.3,-2.4,-0.9,-1.9
Cc1ccc(OCC(=O)NNC(=O)CCC(=O)NCc2ccccc2)cc1,-0.2,22071*,0.9,-1.1,-0.9,0.6
COc1c(F)c(F)c(C(=O)O)c(Nc2ccc(C)cc2)c1F,-0.9,22057*,-4.9,0.9,-1.4,-5.1
Cc1cc(Oc2nnnn2-c2ccccc2)ccc1Cl,-3.5,19957*,?,-0.4,-2.4,0.9
COc1ccc(N2CCN(C(=O)COC(=O)COc3ccc(C#N)cc3)CC2)cc1,i,5187,0.4,5.2,-1.0,7.2
Nc1c(C(=O)NCc2ccco2)c2nc3ccccc3nc2n1CCN1CCOCC1,-1.4,21216*,5.6,1.4,1.4,6.1
COc1ccc(C2C(C(=O)c3cccs3)=C(O)C(=O)N2c2nnc(C)s2)cc1OC (centres undefined),i,7571,2.0,69.0*,6.6,5.2
Cc1ccc(S(=O)(=O)N2CCC(C(=O)NCCN3CCCCCC3)CC2)cc1,2.7,18618*,?,-2.5,-2.1,-16.1
COc1ccc(CCC(=O)Nc2nccs2)cc1OC,0.6,3625,1.0,-15.5,2.5,-8.5
COC(=O)c1ccc(NC(=O)CSCc2ccccc2C)cc1,-2.6,22086*,2.2,-4.6,-2.9,3.0
CN(c1ccc(C(=O)N2CCN(Cc3ccc4c(c3)OCO4)CC2)cc1)S(=O)(=O)c1ccccc1,-0.2,23288*,-0.6,5.3,-2.8,1.2
CN1CCN(C(=O)/C(=C/c2cccs2)NC(=O)c2ccco2)CC1,-1.5,4324,-0.4,-9.4,-2.1,-0.2
CC(Oc1ccc(Cl)cc1)C(=O)NNC(=S)NC(=O)c1ccco1 (centres undefined),-0.2,10751,-1.7,6.9,-3.9,0.9
COc1ccc(OCCCC(=O)OCC(=O)Nc2ncc(Cl)cc2Cl)cc1,-0.4,5150,-2.5,-24.8,-4.0,-12.3
N#CCC(=O)NCC1(c2ccccc2)CCCC1,25.0*,2811,-0.5,14.2,1.0,-6.8
Cc1cc(Br)c2c(c1)/C(=C/C(=O)c1cccs1)C(=O)N2,-0.4,5134,-1.2,15.5,-2.1,-0.8
CCN1CCc2c(sc(NC(=S)NC(=O)c3ccccc3)c2C#N)C1,-0.6,2402,8.8,62.0*,4.0,-30.8
CCOc1ccc(C(=O)Nc2c3c(nn2-c2ccc(F)cc2)CS(=O)C3)cc1 (centres undefined),-6.5,4478,-0.1,-2.2,-1.3,-12.8
O=c1c2cc(N3CCOCC3)ccc2[nH]c(=S)n1Cc1ccc(Cl)cc1,-5.3,16514*,0.7,2.7,0.7,2.3
O=C1CSc2ccc(C(=O)N3CCN(c4ccccn4)CC3)cc2N1,i,25914*,?,6.5,-2.2,-7.3
CCOC(=O)CNC(=O)N1C[C@H]2CON(C)[C@H]2C[C@H]1c1ccccc1Br,i,3405,0.2,8.1,-5.1,-2.2
O=C(c1cc(C2CCCCN2S(=O)(=O)c2ccc(F)cc2F)on1)N1CCOCC1 (centres undefined),-4.5,3735,0.2,.,2.2,-1.0
